# “And” between values parts separate entries of the source, which are not always exact repeats. Identical values can stand only once. Compounds without any hit were thinned out: in the full panel of roughly 83,000, 20% have a hit.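 Treatment: one concentration, 48 hours, 96-well format. Scoring: percent growth, with anything below 10 considered active.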 The source made the active and inactive calls.
# What was measured:
# Test in all cases: NCI-60 one-dose screen, 48 h (100 = growth as untreated, 0 = no growth, -100 = all killed)
# NCI-H23 lung = test system: NCI-H23 lung
# NCI-H226 lung = test system: NCI-H226 lung
# NCI-H322M lung = test system: NCI-H322M lung
# HOP-62 NSCLC = test system: HOP-62 NSCLC
# NCI-H460 lung = test system: NCI-H460 lung
# NCI-H522 lung = conditions: 10 µM unless noted
# A549/ATCC NSCLC = test system: A549/ATCC NSCLC
# 786-0 renal = test system: 786-0 renal
# COLO 205 colon = test system: COLO 205 colon
# DU-145 prostate = test system: DU-145 prostate
# K-562 leukemia = test system: K-562 leukemia
# MALME-3M melanoma = test system: MALME-3M melanoma
# MDA-MB-231 breast = test system: MDA-MB-231 breast
# RXF 393 renal = test system: RXF 393 renal
# SF-268 CNS = test system: SF-268 CNS
# SF-295 CNS = test system: SF-295 CNS
# SF-539 CNS = test system: SF-539 CNS
# UACC-257 melanoma = conditions: 10 µM unless noted
# M14 melanoma = test system: M14 melanoma
# HOP-92 NSCLC = test system: HOP-92 NSCLC
structure (smiles),measurement,setting,value
CN(C)C(=O)c1ccc(SC(=S)NCc2ccccc2)cc1,growth,NCI-H23 lung; 10 µM,109% (inactive)
same,growth,NCI-H23 lung; 100 µM,5.21% (active)
same,growth,NCI-H226 lung; 10 µM,112% (inactive)
same,growth,NCI-H226 lung; 100 µM,102% (inactive)
same,growth,NCI-H322M lung; 10 µM,110% (inactive)
same,growth,NCI-H322M lung; 100 µM,58.2% (inactive)
same,growth,HOP-62 NSCLC; 10 µM,107% (inactive)
same,growth,HOP-62 NSCLC; 100 µM,46.5% (inactive)
same,growth,NCI-H460 lung; 10 µM,105% (inactive)
same,growth,NCI-H460 lung; 100 µM,8.96% (active)
same,growth,NCI-H522 lung,-48.7% [100 µM] (active)
same,growth,A549/ATCC NSCLC; 10 µM,105% (inactive)
same,growth,A549/ATCC NSCLC; 100 µM,34.4% (inactive)
same,growth,786-0 renal; 10 µM,109% (inactive)
same,growth,786-0 renal; 100 µM,-17.6% (active)
same,growth,COLO 205 colon; 10 µM,101% (inactive)
same,growth,COLO 205 colon; 100 µM,-11.4% (active)
same,growth,DU-145 prostate; 10 µM,111% (inactive)
same,growth,DU-145 prostate; 100 µM,10.1% (inactive)
same,growth,K-562 leukemia; 10 µM,82.6% (inactive)
same,growth,K-562 leukemia; 100 µM,3.9% (active)
same,growth,MALME-3M melanoma; 10 µM,108% (inactive)
same,growth,MALME-3M melanoma; 100 µM,-12.7% (active)
same,growth,MDA-MB-231 breast; 10 µM,109% (inactive)
same,growth,MDA-MB-231 breast; 100 µM,13.3% (inactive)
same,growth,RXF 393 renal; 10 µM,108% (inactive)
same,growth,RXF 393 renal; 100 µM,-72.4% (active)
same,growth,SF-268 CNS; 10 µM,124% (inactive)
same,growth,SF-268 CNS; 100 µM,50.2% (inactive)
same,growth,SF-295 CNS; 10 µM,119% (inactive)
same,growth,SF-295 CNS; 100 µM,26.3% (inactive)
same,growth,SF-539 CNS; 10 µM,102% (inactive)
same,growth,SF-539 CNS; 100 µM,-62.3% (active)
same,growth,UACC-257 melanoma,18.4% [100 µM] (inactive)
same,growth,M14 melanoma; 10 µM,103% (inactive)
same,growth,M14 melanoma; 100 µM,-42% (active)
COc1cc(NS(C)(=O)=O)ccc1Nc1c2ccccc2nc2ccccc12,growth,NCI-H23 lung; 2.5 µM,8.63% (active)
same,growth,NCI-H23 lung; 10 µM,-3.53% (active) [middle of 4 runs]
same,growth,NCI-H226 lung; 10 µM unless noted,-8.63% [2.5 µM] (active)
same,growth,NCI-H322M lung; 10 µM unless noted,83.9% [2.5 µM] (inactive)
same,growth,HOP-62 NSCLC; 10 µM unless noted,18.2% [2.5 µM] (inactive)
same,growth,NCI-H460 lung; 10 µM unless noted,4.6% [2.5 µM] (active)
same,growth,HOP-92 NSCLC; 2.5 µM,9.79% (active)
same,growth,HOP-92 NSCLC; 10 µM,42.5% (inactive) and 10.3% (inactive)
same,growth,A549/ATCC NSCLC; 2.5 µM,28.1% (inactive)
same,growth,A549/ATCC NSCLC; 10 µM,12.9% (inactive) [middle of 4 runs]
same,growth,786-0 renal; 10 µM unless noted,-3.06% [2.5 µM] (active)
same,growth,COLO 205 colon; 10 µM unless noted,39.7% [2.5 µM] (inactive)
same,growth,DU-145 prostate; 10 µM unless noted,-34.4% [2.5 µM] (active)
same,growth,K-562 leukemia; 2.5 µM,29.2% (inactive)
same,growth,K-562 leukemia; 10 µM,0.97% (active) and 16.8% (inactive) and 23.4% (inactive)
same,growth,MALME-3M melanoma; 2.5 µM,43.4% (inactive)
same,growth,MALME-3M melanoma; 10 µM,-25.4% (active) and 20.4% (inactive) and 25.4% (inactive)
same,growth,MDA-MB-231 breast; 10 µM unless noted,98.2% [2.5 µM] (inactive)
same,growth,RXF 393 renal; 10 µM unless noted,6.88% [2.5 µM] (active)
same,growth,SF-268 CNS; 2.5 µM,35.1% (inactive)
same,growth,SF-268 CNS; 10 µM,25.1% (inactive) [middle of 4 runs]
same,growth,SF-295 CNS; 10 µM unless noted,3.7% [2.5 µM] (active)
same,growth,SF-539 CNS; 10 µM unless noted,-34.3% [2.5 µM] (active)
same,growth,UACC-257 melanoma,5.31% [2.5 µM] (active)
same,growth,M14 melanoma; 10 µM unless noted,8.39% (active) [middle of 4 runs]
Cc1ccc2c(ccc3c[n+]4c5ccccc5ccc4n32)c1,growth,NCI-H23 lung; 10 µM unless noted,10.4% (inactive)
same,growth,NCI-H226 lung; 10 µM unless noted,7.48% (active)
same,growth,NCI-H322M lung; 10 µM unless noted,12.7% (inactive)
same,growth,HOP-62 NSCLC; 10 µM unless noted,0.81% (active)
same,growth,NCI-H460 lung; 10 µM unless noted,1.99% (active)
same,growth,HOP-92 NSCLC; 10 µM unless noted,-11.1% (active)
same,growth,NCI-H522 lung,-33.4% (active)
same,growth,A549/ATCC NSCLC; 10 µM unless noted,4.82% (active)
same,growth,786-0 renal; 10 µM unless noted,27.4% (inactive)
same,growth,COLO 205 colon; 10 µM unless noted,-34.2% (active)
same,growth,DU-145 prostate; 10 µM unless noted,20.7% (inactive)
same,growth,K-562 leukemia; 10 µM unless noted,6.39% (active)
same,growth,MALME-3M melanoma; 10 µM unless noted,-45.5% (active)
same,growth,MDA-MB-231 breast; 10 µM unless noted,19.6% (inactive)
same,growth,RXF 393 renal; 10 µM unless noted,28.9% (inactive)
same,growth,SF-268 CNS; 10 µM unless noted,1.4% (active)
same,growth,SF-295 CNS; 10 µM unless noted,-1.86% (active)
same,growth,SF-539 CNS; 10 µM unless noted,-3.04% (active)
same,growth,UACC-257 melanoma,-36% (active)
same,growth,M14 melanoma; 10 µM unless noted,2.99% (active)
N[C@H](C(=O)O)[C@@H]1CC(Cl)=NO1,growth,NCI-H23 lung; 10 µM unless noted,22.8% [20 µM] (inactive)
same,growth,NCI-H226 lung; 10 µM unless noted,38.1% [20 µM] (inactive)
same,growth,NCI-H322M lung; 10 µM unless noted,37.2% [20 µM] (inactive)
same,growth,HOP-62 NSCLC; 10 µM unless noted,26.1% [20 µM] (inactive)
same,growth,NCI-H460 lung; 10 µM unless noted,7.07% [20 µM] (active)
same,growth,HOP-92 NSCLC; 10 µM unless noted,63.6% [20 µM] (inactive)
same,growth,NCI-H522 lung,25.4% [20 µM] (inactive)
same,growth,A549/ATCC NSCLC; 10 µM unless noted,19.1% [20 µM] (inactive)
same,growth,786-0 renal; 10 µM unless noted,24.2% [20 µM] (inactive)
same,growth,COLO 205 colon; 10 µM unless noted,33.5% [20 µM] (inactive)
same,growth,DU-145 prostate; 10 µM unless noted,37.7% [20 µM] (inactive)
same,growth,K-562 leukemia; 10 µM unless noted,20% [20 µM] (inactive)
same,growth,MALME-3M melanoma; 10 µM unless noted,33.5% [20 µM] (inactive)
same,growth,MDA-MB-231 breast; 10 µM unless noted,43.4% [20 µM] (inactive)
same,growth,RXF 393 renal; 10 µM unless noted,48.7% [20 µM] (inactive)
same,growth,SF-268 CNS; 10 µM unless noted,25.5% [20 µM] (inactive)
same,growth,SF-295 CNS; 10 µM unless noted,31.2% [20 µM] (inactive)
same,growth,SF-539 CNS; 10 µM unless noted,21.4% [20 µM] (inactive)
same,growth,UACC-257 melanoma,39.1% [20 µM] (inactive)
same,growth,M14 melanoma; 10 µM unless noted,16.9% [20 µM] (inactive)
CCCCCC(CCCCC)C(=O)O,growth,NCI-H23 lung; 10 µM unless noted,114% (inactive)
same,growth,NCI-H226 lung; 10 µM unless noted,112% (inactive)
same,growth,NCI-H322M lung; 10 µM unless noted,103% (inactive)
same,growth,HOP-62 NSCLC; 10 µM unless noted,98.1% (inactive)
same,growth,NCI-H460 lung; 10 µM unless noted,116% (inactive)
same,growth,HOP-92 NSCLC; 10 µM unless noted,78.8% (inactive)
same,growth,NCI-H522 lung,88.8% (inactive)
same,growth,A549/ATCC NSCLC; 10 µM unless noted,102% (inactive)
same,growth,786-0 renal; 10 µM unless noted,107% (inactive)
same,growth,COLO 205 colon; 10 µM unless noted,102% (inactive)
same,growth,DU-145 prostate; 10 µM unless noted,119% (inactive)
same,growth,K-562 leukemia; 10 µM unless noted,99.8% (inactive)
same,growth,MALME-3M melanoma; 10 µM unless noted,119% (inactive)
same,growth,MDA-MB-231 breast; 10 µM unless noted,105% (inactive)
same,growth,RXF 393 renal; 10 µM unless noted,135% (inactive)
same,growth,SF-268 CNS; 10 µM unless noted,104% (inactive)
same,growth,SF-295 CNS; 10 µM unless noted,108% (inactive)
same,growth,SF-539 CNS; 10 µM unless noted,104% (inactive)
same,growth,UACC-257 melanoma,116% (inactive)
same,growth,M14 melanoma; 10 µM unless noted,112% (inactive)

# Source: PubChem BioAssay (NCI)
